# Among all 5,400 compounds or so, about 190 (3.5%) showed an effect of 50% or more. What follows is part of a selection rich in strong results, with near analogues and random picks from the rest.
# Test system: Vero-E6
# Assay: primary screen, phospholipidosis by LipidTOX staining; higher = more effect of the substance
# Settings: 10 µM
# Experimental: To measure drug-induced PLD in Vero-E6 cells, we used the HCS LipidTOX Red Phospholipidosis Detection Reagent (Invitrogen, #H34351), which is non-toxic to cell growth and remains well retained after aldehyde fixation. In this setup, compounds (at 10 μM concentration) and controls (amiodarone: 10 μM concentration; DMSO: 0.1 v/v %) were added to clear-bottom, 384-well plates (PhenoPlate 384-well, black, optically clear flat bottom, tissue-culture treated, Revvity #6057302) using the Echo Liquid Handler (Labcyte).
row,Structure (SMILES),result_ITMP
1,CN1C2CCC1CC(OC(c1ccc(F)cc1)c1ccc(F)cc1)C2 (stereo not drawn),61.5%
2,O=C(O)c1ccccc1C(=O)Nc1ccc(-c2ccccc2)cc1,-1.06%
3,Cc1cc2c(s1)Nc1ccccc1N=C2N1CCN(C)CC1,-8.9%
4,COc1cc2c(Oc3ccc(NC(=O)C4(C(=O)Nc5ccc(F)cc5)CC4)cc3F)ccnc2cc1OCCCN1CCOCC1,80.1%
5,CN1CCC(CNc2ccc3ncc(-c4cccc(OC(F)(F)F)c4)n3n2)CC1,62.4%
6,O=C(NC(Cc1c[nH]c2ccccc12)C(=O)[O-])c1ccc(Cl)cc1 (stereo not drawn),-0.44%
7,CC(C)c1cnn2c(NCc3ccccc3)cc(NCCCCCCN)nc12,53.6%
8,O=C(NCCN1CCOCC1)c1ccc(Cl)cc1,-6.19%
9,CCN(CC)CCNC(=O)COc1ccc(OC)cc1,-4.1%
10,CNC(=O)[C@@H](c1ccccc1)N1CCc2cc(OC)c(OC)cc2[C@@H]1CCc1ccc(C(F)(F)F)cc1,1.25%
11,COc1c(C)c(C(=O)c2ccc(N)c(C(=O)[O-])c2)n2ccccc12,-3.94%
12,C[C@@H]1CC[C@@]2(NC1)O[C@H]1C[C@H]3[C@@H]4CC=C5C[C@@H](O[C@@H]6O[C@H](CO)[C@@H](O[C@@H]7O[C@@H](C)[C@H](O)[C@@H](O)[C@H]7O)[C@H](O)[C@H]6O[C@@H]6O[C@@H](C)[C@H](O)[C@@H](O)[C@H]6O)CC[C@]5(C)[C@H]4CC[C@]3(C)[C@H]1[C@@H]2C,-0.25%
13,CC1(C)[C@@H]2C[C@H]1[C@@](C)(O)[C@@H](O)C2,-2.34%
14,CC1(C)[C@@H]2C[C@@H](O)[C@@](C)(O)[C@H]1C2,-10.7%
15,c1ccc2c(CCNc3ccc(Nc4ccncc4)cc3)c[nH]c2c1,74%
16,Cn1ncnc1COc1nn2c(-c3cc(F)ccc3F)nnc2cc1C(C)(C)C,-6.83%
17,CC(=O)O.CC(=O)O.N.NC1CCCCC1.[Cl][Pt][Cl],-1.8%
18,Cc1c(N(C)CS(=O)(=O)[O-])c(=O)n(-c2ccccc2)n1C,-4.64%
19,O=C([O-])c1cc(/N=N/c2ccc(O)c(C(=O)[O-])c2)ccc1O,-2.29%
20,C[C@@H]1CCO[C@H]2Cn3cc(C(=O)NCc4ccc(F)cc4F)c(=O)c(O)c3C(=O)N12,-4.23%
21,O=S(=O)([O-])Oc1ccc(C(c2ccc(OS(=O)(=O)[O-])cc2)c2ccccn2)cc1,-7.14%

row,Structure (SMILES),result_ITMP
1,CNCCCC1(c2ccccc2)OC(C)(C)c2ccccc21 (stereo not drawn),29.5%
2,C[C@@H]1CCC[C@H](C)N1NC(=O)c1ccc(Cl)c(S(N)(=O)=O)c1,3.56%
3,C=CC(=O)N1CCC(Oc2cc3c(Nc4ccc(Cl)c(Cl)c4F)ncnc3cc2OC)CC1,35.1%
4,O=C1NCN(c2ccccc2)C12CCN(CCCC(c1ccc(F)cc1)c1ccc(F)cc1)CC2,1.98%
5,CCn1c(=O)/c(=C2\Sc3ccccc3N2C)s/c1=C/c1cccc[n+]1CC,-7.97%
6,O[C@@H]1[C@H](O)[C@@H](CCl)O[C@H]1n1cnc2c(NC3CC4CCC3C4)ncnc21 (mixture of isomers),-1.27%
7,CN(C)CCCN1c2ccccc2CCc2ccc(Cl)cc21,47.3%
8,Cc1nc2ccc(Oc3ccc(F)cc3)cc2c(=O)n1C[C@H]1CCCN(C(C)C)C1,56.3%
9,Nc1ccc(C(=O)[O-])c(O)c1,-0.28%
10,N=C(N)Nc1ccc2[nH]c3c(c2c1)C[C@@]1(O)C2Cc4ccc(O)c5c4[C@@]1(CCN2CC1CC1)[C@H]3O5,-0.46%
11,Cc1[nH]c2ccc(Cl)cc2c1C1=CCNCC1,96.8%
12,c1ccc(CNc2nc(NCc3ccccc3)c3ccccc3n2)cc1,58.9%
13,CC(C)c1cc(C(=O)N2Cc3ccc(CN4CCN(C)CC4)cc3C2)c(O)cc1O,8.21%
14,Nc1c(S(=O)(=O)[O-])cc(Nc2cccc3ccccc23)c2c1C(=O)c1ccccc1C2=O,-11.1%
15,CSc1ccc([C@H]2CN3CCC[C@H]3c3ccccc32)cc1 (racemic),14.1%
16,N[C@H]1CC[C@H](N[C@@H]2C[C@H]2c2ccccc2)CC1,65.7%
17,Fc1ccc(-n2cc(CCCCN3CCC4(CC3)OCc3ccccc34)c3ccccc32)cc1,26.9%
18,CC(C)(C)C(=O)Oc1ccc(S(=O)(=O)Nc2ccccc2C(=O)NCC(=O)[O-])cc1,-1.15%
19,O=C1NC(c2ccccc2)(c2ccccc2)C(=O)N1COP(=O)([O-])[O-],-0.37%
20,O=C(Nc1ccc2c(O)cc(S(=O)(=O)[O-])cc2c1)Nc1ccc2c(O)cc(S(=O)(=O)[O-])cc2c1,-7.47%
21,Clc1ccc(Nc2nnc(Cc3ccncc3)c3ccccc23)cc1,-1.32%

row,Structure (SMILES),result_ITMP
1,CNCCC(Oc1ccccc1OC)c1ccccc1 (stereo not drawn),13%
2,CN[C@@H]1C(OC2[C@H](O[C@H]3[C@H](O)[C@@H](O)[C@H](NC(=N)N)[C@@H](O)[C@@H]3NC(=N)N)OC(C)[C@]2(O)CO)OC(CO)C(O)C1O (stereo partly drawn),-3.92%
3,O=C(O)c1ccc(N[C@H]2O[C@H](CO)[C@@H](O)[C@H](O)[C@@H]2O)cc1,-5.7%
4,COc1ccc(OCC2c3cc(OC)c(OC)cc3CCN2C(=O)c2cccc(Cl)c2)cc1 (stereo not drawn),-4.92%
5,C[C@H](CCC(=O)NCCS(=O)(=O)O)[C@H]1CC[C@H]2[C@@H]3[C@@H](O)C[C@@H]4C[C@H](O)CC[C@]4(C)[C@H]3CC[C@]12C,3.34%
6,C=C1/C(=C/C=C2\CCC[C@]3(C)[C@@H]([C@H](C)/C=C/[C@@H](C)C(C)C)CC[C@@H]23)C[C@@H](O)C[C@@H]1O,-2.6%
7,OC[C@H]1O[C@@H](O[C@@H]2[C@H](O)[C@@H](O)[C@H](O[C@H]3[C@H](O)[C@@H](O)C(O)O[C@@H]3CO)O[C@@H]2CO)[C@H](O)[C@@H](O)[C@H]1O (stereo partly drawn),3.95%
8,O=c1nc[nH]c2c1cnn2[C@@H]1O[C@H](CO)[C@@H](O)[C@H]1O,2.43%
9,COc1cc2ncnc(Nc3ccc(F)c(Cl)c3)c2cc1NC(=O)/C=C/CN1CCCCC1,19.4%
10,Cc1c(N)nc([C@H](CC(N)=O)NC[C@@H](N)C(N)=O)nc1C(=O)N[C@H](C(=O)N[C@@H](C)[C@H](O)[C@@H](C)C(=O)N[C@@H](C(=O)NCCc1nc(-c2nc(C(=O)NCCC[S+](C)C)cs2)cs1)[C@@H](C)O)C(O[C@H]1O[C@H](CO)[C@H](O)[C@@H](O)[C@H]1O[C@H]1O[C@H](CO)[C@@H](O)[C@H](OC(N)=O)[C@@H]1O)c1c[nH]cn1 (stereo partly drawn),7.07%
11,CN(CC[C@@H](Oc1ccc(-c2ccccc2)cc1)c1ccc(F)cc1)CC(=O)O,0.25%
12,Cc1cc(Nc2cc(CN3CCOCC3)c3nc(C)c(Cc4ccc(Cl)cc4F)n3n2)[nH]n1,13%
13,O=C(Nc1ccc(F)cc1)N1CCc2ccccc2C1c1ccc(C(F)(F)F)cc1 (stereo not drawn),-0.7%
14,COc1ccc(/C=C\c2cc(OC)c(OC)c(OC)c2)cc1OP(=O)([O-])[O-],11.6%
15,Cn1cc(C(=O)C(=O)N[C@H]2CN3CCC2CC3)c2ccccc21,4.71%
16,CCCCN(CCCC)CCC(O)c1cc2c(Cl)cc(Cl)cc2c2cc(C(F)(F)F)ccc12 (stereo not drawn),68.8%
17,COc1ccc(C(=O)NCc2ccc(OCCN(C)C)cc2)cc1OC,6.48%
18,COCC(=O)O[C@]1(CCN(C)CCCc2nc3ccccc3[nH]2)CCc2cc(F)ccc2[C@@H]1C(C)C,88.2%
19,CN(C)C(=O)C(CCN1CCC(O)(c2ccc(Cl)cc2)CC1)(c1ccccc1)c1ccccc1,67.2%
20,CC(C)Oc1ccc(-c2nc(-c3cccc4c3CCC4NCCC(=O)O)no2)cc1C#N (stereo not drawn),-0.21%
21,O=C(N[C@H](Cc1ccccc1)C(=O)O)c1sc2cc(F)ccc2c1Cl,-1.39%

row,Structure (SMILES),result_ITMP
1,CCn1c2ccccc2c2cc(CNCc3ccccc3OC)ccc21,56.5%
2,C=CCn1c(=O)n([C@@H]2O[C@H](CO)[C@@H](O)[C@H]2O)c2nc(N)nc(O)c21,-1.06%
3,CN(C)CC/C=C1\c2ccccc2CSc2ccccc21,43.7%
4,CC(C)(C)CCN1C[C@@H]2[C@@H](CNC(=O)c3cc(Cl)cc(Cl)c3)[C@@H]2C1,20.6%
5,C=C1/C(=C\C=C2/CCC[C@]3(C)[C@@H]([C@H](C)CCCC(O)(C(F)(F)F)C(F)(F)F)CC[C@@H]23)C[C@@H](O)C[C@@H]1O,0.82%
6,O=C(NC1CCN(CCCCC2(C(=O)NCC(F)(F)F)c3ccccc3-c3ccccc32)CC1)c1ccccc1-c1ccc(C(F)(F)F)cc1,62.5%
7,CN1[C@@H]2C[C@@H](O)C[C@H]1[C@@H]1O[C@@H]12,17.2%
8,Oc1ncc(F)cn1,-8.73%
9,CC(C)(C)NCC(O)COc1cccc2c1C[C@H](O)[C@H](O)C2 (mixture of isomers),-2.49%
10,CO[C@@H]1[C@H](OC(=O)NC(=O)CCl)CC[C@]2(CO2)[C@H]1[C@@]1(C)O[C@@H]1CC=C(C)C,16.1%
11,CCCCCC(O)CCCC(=O)[O-] (stereo not drawn),-2.69%
12,CN1CCC(COc2cnc(-c3cccc(Cn4nc(-c5cccc(C#N)c5)ccc4=O)c3)nc2)CC1,2.15%
13,COc1cccc(CCc2ccccc2OCC[C@@H]2C[C@@H](O)CN2C)c1,90.4%
14,O=C(Nc1ccc(CN2CCOCC2)cc1)c1ccc(-c2cccc(Cl)c2)o1,56.3%
15,CC(C)(N)c1cc(C(=O)N[C@@H]2CCc3ccc(OC4=C5CCC(=O)N=C5NC=C4)cc3C2)cc(C(F)(F)F)c1,28.9%
16,C[C@]12CC[C@H]3[C@@H](CCC4=CC(=O)CC[C@@H]43)[C@@H]1CC[C@@H]2O,-1.6%
17,CC(C)c1nc(N(C)S(C)(=O)=O)nc(-c2ccc(F)cc2)c1/C=C/[C@@H](O)C[C@@H](O)CC(=O)[O-],-8.19%
18,C=CC(=O)Nc1cccc(Oc2nc(Nc3ccc(N4CCN(C)CC4)cc3)nc3ccsc23)c1,37.8%

# From publication PMC13083723 (Patterns, 2026)
